Assay results reported in the supplement of paper PMC11732987, “Enantioselective OTUD7B fragment discovery through chemoproteomics screening and high-throughput optimisation” (Communications Chemistry, 2025).

Columns and labels:
Experiment in all cases: log2 ratio of Biotin-Ahx-Ub-VS probe labelling (fragment/DMSO); higher = less target engagement (more negative = stronger competition), active = hit call of the paper (q ≤ 0.05, log2 ratio ≤ -1)
Settings in all cases: compound concentration: 200 uM; treatment time: 3 h
USP19 = biological target: T1, USP19 (UniProt O94966)
T1 sequence (whole entry): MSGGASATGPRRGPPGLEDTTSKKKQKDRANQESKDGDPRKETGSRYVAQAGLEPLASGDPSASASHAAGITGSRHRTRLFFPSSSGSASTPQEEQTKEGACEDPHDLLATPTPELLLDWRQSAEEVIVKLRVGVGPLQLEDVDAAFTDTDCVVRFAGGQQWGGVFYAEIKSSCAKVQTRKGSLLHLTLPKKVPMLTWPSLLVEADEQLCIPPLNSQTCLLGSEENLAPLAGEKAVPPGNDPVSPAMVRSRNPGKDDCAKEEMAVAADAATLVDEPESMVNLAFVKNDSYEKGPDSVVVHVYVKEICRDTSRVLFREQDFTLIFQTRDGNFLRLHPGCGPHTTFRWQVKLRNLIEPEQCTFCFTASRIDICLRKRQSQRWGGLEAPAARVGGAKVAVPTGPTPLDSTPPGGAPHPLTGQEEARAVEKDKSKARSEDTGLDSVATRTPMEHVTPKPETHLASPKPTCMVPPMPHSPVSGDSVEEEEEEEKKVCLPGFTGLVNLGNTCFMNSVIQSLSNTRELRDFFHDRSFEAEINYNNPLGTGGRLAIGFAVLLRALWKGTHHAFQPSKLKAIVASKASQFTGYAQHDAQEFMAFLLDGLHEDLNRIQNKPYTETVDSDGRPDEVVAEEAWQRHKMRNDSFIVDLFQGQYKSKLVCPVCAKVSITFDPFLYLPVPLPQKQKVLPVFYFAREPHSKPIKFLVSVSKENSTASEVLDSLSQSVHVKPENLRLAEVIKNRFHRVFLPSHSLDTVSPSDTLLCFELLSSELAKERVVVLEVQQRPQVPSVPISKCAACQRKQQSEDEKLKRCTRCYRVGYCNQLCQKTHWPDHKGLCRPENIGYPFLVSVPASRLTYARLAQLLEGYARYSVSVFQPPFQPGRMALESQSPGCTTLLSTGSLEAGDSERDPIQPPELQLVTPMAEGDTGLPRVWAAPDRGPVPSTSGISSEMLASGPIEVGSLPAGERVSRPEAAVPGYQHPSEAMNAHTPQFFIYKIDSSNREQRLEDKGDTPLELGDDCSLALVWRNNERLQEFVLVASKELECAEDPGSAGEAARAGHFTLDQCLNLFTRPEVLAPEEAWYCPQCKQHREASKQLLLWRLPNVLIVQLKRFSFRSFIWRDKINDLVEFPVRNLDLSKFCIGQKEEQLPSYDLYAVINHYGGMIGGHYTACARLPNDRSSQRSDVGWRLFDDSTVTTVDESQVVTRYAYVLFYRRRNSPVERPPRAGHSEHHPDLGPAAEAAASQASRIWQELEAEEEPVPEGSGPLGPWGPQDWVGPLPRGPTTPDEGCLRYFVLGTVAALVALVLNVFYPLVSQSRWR
Summary of the method: (§1)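 The table lists average log2 ratios of fragment over vehicle, from an unpaired t-test on global-median-normalised Spectronaut label-free quantities. Proteins with ≥2 unique peptides were used. Samples were HEK293T lysate (495 µg) treated in triplicate with fragment at 200 µM or vehicle for 3 h, then with Biotin-Ahx-Ub-VS (0.5 µM final) for 1 h, with labelled DUBs NeutrAvidin-enriched and run by diaPASEF LC-MS/MS.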

USP24 = USP24 (UniProt Q9UPU5)
USP24, sequence (Q9UPU5 whole entry): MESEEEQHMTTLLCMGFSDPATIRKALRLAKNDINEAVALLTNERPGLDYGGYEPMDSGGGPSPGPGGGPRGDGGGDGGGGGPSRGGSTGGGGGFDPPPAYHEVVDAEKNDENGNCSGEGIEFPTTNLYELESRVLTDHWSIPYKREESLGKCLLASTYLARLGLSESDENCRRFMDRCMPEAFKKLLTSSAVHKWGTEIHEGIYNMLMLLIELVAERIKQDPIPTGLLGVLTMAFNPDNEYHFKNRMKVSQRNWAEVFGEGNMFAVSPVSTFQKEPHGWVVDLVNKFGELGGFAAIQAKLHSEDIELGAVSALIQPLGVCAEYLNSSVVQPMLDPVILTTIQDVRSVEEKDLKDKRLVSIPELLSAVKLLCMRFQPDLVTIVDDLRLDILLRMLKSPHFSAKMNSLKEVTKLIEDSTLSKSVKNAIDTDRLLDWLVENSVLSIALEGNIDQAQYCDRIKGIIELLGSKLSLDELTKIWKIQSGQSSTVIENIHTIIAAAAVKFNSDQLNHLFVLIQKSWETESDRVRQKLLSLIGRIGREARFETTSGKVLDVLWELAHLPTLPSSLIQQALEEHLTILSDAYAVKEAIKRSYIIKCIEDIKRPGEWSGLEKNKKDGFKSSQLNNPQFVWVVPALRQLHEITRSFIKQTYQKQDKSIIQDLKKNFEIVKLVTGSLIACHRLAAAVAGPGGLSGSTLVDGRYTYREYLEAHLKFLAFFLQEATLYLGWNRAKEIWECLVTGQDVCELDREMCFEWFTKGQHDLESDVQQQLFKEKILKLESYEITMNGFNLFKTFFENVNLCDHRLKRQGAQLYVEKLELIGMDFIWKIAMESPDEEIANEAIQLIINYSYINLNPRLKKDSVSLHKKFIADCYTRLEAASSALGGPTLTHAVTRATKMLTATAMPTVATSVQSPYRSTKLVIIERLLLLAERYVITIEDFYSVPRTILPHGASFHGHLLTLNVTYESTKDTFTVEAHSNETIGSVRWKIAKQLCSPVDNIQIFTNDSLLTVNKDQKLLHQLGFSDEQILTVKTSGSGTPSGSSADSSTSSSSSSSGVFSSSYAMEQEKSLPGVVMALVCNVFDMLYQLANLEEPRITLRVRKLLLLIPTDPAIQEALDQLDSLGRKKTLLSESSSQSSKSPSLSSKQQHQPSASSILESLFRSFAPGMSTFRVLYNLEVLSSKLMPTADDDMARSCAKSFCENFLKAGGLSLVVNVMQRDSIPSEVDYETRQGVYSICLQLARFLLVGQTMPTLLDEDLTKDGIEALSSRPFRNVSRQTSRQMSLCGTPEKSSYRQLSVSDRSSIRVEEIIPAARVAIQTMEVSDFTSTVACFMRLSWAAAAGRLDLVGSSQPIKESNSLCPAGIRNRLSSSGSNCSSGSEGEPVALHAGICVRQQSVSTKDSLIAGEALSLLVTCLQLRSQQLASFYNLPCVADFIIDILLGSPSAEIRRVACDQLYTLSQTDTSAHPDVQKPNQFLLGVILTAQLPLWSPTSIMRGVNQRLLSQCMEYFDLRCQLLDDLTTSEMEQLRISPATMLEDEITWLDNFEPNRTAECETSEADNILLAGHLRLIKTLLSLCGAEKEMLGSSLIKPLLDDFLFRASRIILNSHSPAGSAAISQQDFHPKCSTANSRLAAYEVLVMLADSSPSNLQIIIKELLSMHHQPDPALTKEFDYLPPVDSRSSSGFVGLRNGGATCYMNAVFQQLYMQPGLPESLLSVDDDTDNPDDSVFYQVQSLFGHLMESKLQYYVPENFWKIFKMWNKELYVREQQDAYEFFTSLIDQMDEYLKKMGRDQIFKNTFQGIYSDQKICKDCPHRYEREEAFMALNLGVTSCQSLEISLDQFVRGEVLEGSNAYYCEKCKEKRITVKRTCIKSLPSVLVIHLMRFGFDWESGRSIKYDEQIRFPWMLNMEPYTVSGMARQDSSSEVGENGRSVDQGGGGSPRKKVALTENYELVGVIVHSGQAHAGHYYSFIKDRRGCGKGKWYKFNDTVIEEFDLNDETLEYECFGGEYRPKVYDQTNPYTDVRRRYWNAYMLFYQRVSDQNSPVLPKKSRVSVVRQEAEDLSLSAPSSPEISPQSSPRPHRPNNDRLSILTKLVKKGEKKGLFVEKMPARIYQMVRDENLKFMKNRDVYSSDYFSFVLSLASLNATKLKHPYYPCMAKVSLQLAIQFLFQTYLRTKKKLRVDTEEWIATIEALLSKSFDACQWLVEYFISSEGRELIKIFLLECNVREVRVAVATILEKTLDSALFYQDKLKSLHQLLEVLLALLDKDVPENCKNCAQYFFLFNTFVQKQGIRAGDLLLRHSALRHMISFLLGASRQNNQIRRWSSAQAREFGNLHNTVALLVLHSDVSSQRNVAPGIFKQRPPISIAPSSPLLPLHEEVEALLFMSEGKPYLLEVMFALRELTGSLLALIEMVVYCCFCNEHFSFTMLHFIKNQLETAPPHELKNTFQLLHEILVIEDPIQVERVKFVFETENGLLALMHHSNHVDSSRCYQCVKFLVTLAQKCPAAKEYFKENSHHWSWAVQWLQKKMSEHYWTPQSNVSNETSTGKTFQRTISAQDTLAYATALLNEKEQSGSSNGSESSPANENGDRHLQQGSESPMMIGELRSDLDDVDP
Summary of the method: as §1

USP25 = biological target: T2, USP25 (UniProt Q9UHP3)
T2 sequence (whole entry): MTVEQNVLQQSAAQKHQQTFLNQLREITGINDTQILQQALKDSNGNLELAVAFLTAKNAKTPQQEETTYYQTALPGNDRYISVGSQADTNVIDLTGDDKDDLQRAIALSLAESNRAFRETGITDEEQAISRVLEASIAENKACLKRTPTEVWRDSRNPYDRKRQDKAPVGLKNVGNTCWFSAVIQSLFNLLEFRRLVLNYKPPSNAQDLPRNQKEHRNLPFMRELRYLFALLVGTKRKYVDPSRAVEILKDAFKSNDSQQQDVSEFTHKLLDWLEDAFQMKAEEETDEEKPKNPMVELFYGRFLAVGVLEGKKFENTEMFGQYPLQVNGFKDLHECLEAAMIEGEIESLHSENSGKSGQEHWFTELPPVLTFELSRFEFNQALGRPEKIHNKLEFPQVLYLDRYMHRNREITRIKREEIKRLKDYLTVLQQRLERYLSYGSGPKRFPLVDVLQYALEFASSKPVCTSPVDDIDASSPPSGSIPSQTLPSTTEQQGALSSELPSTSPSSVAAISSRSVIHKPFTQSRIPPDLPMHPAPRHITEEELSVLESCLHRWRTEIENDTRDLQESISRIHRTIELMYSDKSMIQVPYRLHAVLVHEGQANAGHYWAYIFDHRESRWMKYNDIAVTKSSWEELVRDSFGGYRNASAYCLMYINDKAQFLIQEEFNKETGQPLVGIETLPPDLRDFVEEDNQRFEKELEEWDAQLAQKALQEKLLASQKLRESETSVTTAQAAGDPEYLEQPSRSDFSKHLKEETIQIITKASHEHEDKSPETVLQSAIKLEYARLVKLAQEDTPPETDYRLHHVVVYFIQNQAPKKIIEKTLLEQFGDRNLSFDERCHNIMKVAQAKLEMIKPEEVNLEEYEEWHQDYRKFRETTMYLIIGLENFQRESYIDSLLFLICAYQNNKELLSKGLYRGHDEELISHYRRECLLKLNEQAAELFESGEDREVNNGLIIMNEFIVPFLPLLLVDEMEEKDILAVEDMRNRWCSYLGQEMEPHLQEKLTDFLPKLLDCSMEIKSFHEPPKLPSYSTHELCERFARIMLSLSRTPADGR
Summary of the method: as §1

USP28 = biological target: T3, USP28 (UniProt Q96RU2)
T3 sequence (whole entry): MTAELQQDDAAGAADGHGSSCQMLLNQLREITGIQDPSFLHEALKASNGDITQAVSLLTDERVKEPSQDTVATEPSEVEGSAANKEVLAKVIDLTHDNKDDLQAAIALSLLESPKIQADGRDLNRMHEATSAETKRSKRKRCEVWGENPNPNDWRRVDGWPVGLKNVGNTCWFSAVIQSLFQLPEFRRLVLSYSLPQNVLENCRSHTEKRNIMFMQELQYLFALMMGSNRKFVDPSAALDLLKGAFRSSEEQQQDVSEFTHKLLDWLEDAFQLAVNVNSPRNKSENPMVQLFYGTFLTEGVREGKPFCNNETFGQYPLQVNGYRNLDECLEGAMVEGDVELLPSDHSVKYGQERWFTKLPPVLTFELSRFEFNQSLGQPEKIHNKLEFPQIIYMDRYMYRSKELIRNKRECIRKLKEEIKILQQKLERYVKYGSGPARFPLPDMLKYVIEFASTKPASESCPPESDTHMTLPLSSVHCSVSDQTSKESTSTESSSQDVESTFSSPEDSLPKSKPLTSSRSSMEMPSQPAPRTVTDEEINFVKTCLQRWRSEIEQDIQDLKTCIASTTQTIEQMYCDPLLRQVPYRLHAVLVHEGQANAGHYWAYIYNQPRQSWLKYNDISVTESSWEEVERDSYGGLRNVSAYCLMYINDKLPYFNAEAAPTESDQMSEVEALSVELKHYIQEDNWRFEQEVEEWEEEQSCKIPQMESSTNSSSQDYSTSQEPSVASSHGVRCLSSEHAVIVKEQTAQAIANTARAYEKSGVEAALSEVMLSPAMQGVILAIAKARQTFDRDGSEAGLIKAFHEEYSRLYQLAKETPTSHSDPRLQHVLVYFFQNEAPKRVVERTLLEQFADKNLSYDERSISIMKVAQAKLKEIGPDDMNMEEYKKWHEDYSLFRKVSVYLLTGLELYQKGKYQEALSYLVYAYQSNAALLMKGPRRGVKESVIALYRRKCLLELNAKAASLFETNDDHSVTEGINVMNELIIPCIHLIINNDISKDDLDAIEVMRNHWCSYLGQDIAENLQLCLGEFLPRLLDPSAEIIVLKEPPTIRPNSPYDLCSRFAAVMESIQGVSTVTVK
Summary of the method: as §1

Measured: log2 ratio of Biotin-Ahx-Ub-VS probe labelling

O=C(CCl)N1CCCC2CCCCC21 (centres undefined)
inactive: USP19 -0.188 | USP24 -0.697 | USP25 -0.193 | USP28 -0.333
